Measurements reported in the supplement of paper PMC11732987, “Enantioselective OTUD7B fragment discovery through chemoproteomics screening and high-throughput optimisation” (Communications Chemistry, 2025).

Legend:
Assay in all cases: log2 ratio of Biotin-Ahx-Ub-VS probe labelling (fragment/DMSO); higher = less target engagement (more negative = stronger competition), active = hit call of the paper (q ≤ 0.05, log2 ratio ≤ -1)
Settings in all cases: compound concentration: 200 uM; treatment time: 3 h
USP42 = molecular target: T1, USP42 (UniProt Q9H9J4)
T1 sequence (whole entry): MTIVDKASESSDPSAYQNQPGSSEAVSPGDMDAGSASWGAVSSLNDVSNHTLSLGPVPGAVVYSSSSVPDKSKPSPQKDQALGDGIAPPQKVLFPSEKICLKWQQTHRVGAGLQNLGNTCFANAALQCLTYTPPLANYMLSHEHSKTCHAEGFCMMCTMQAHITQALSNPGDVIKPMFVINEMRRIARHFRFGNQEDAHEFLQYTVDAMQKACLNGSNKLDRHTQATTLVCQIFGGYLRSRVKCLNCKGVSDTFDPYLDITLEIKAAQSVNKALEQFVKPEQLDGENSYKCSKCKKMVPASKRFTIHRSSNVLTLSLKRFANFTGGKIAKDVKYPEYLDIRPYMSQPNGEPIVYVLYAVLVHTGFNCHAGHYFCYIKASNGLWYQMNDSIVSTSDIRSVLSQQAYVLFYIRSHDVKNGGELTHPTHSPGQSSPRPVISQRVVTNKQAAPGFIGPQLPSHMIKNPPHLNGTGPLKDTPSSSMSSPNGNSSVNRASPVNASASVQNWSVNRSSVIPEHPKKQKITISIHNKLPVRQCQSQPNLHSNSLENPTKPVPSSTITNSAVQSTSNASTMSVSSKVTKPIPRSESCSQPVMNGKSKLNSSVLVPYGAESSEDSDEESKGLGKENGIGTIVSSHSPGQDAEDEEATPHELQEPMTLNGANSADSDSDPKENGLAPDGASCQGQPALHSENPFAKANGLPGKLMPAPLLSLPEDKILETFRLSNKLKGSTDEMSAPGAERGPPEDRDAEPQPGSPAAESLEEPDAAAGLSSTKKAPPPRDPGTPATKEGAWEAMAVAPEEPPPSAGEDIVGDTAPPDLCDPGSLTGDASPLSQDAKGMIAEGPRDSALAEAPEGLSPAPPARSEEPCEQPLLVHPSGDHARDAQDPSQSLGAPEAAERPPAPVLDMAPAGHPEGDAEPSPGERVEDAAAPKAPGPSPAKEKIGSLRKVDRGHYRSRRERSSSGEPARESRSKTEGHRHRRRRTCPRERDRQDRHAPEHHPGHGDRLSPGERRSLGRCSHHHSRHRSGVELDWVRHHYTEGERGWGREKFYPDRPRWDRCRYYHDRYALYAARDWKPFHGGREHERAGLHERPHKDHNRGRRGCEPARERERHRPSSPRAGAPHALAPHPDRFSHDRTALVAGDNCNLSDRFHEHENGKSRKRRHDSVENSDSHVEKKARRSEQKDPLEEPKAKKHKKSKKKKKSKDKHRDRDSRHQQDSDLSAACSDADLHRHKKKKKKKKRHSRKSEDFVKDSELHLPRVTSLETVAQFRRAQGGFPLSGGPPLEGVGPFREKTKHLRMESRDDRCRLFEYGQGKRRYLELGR
How it was run: (§1)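 HEK293T lysate (495 µg per sample, in Tris/CHAPS/IGEPAL buffer with protease inhibitors) was treated in triplicate with fragment at 200 µM or with DMSO for 3 h. It was then treated with Biotin-Ahx-Ub-VS (0.5 µM final) for 1 h. Labelled DUBs were NeutrAvidin-enriched, digested with LysC and trypsin, and run by diaPASEF LC-MS/MS. Spectronaut label-free quantities were global-median-normalised. Values are average log2 ratios fragment/DMSO by unpaired t-test, using proteins with ≥2 unique peptides.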

USP46 = USP46 (UniProt P62068)
How it was run: as §1

USP47 = molecular target: T2, USP47 (UniProt Q96K76)
T2 sequence (whole entry): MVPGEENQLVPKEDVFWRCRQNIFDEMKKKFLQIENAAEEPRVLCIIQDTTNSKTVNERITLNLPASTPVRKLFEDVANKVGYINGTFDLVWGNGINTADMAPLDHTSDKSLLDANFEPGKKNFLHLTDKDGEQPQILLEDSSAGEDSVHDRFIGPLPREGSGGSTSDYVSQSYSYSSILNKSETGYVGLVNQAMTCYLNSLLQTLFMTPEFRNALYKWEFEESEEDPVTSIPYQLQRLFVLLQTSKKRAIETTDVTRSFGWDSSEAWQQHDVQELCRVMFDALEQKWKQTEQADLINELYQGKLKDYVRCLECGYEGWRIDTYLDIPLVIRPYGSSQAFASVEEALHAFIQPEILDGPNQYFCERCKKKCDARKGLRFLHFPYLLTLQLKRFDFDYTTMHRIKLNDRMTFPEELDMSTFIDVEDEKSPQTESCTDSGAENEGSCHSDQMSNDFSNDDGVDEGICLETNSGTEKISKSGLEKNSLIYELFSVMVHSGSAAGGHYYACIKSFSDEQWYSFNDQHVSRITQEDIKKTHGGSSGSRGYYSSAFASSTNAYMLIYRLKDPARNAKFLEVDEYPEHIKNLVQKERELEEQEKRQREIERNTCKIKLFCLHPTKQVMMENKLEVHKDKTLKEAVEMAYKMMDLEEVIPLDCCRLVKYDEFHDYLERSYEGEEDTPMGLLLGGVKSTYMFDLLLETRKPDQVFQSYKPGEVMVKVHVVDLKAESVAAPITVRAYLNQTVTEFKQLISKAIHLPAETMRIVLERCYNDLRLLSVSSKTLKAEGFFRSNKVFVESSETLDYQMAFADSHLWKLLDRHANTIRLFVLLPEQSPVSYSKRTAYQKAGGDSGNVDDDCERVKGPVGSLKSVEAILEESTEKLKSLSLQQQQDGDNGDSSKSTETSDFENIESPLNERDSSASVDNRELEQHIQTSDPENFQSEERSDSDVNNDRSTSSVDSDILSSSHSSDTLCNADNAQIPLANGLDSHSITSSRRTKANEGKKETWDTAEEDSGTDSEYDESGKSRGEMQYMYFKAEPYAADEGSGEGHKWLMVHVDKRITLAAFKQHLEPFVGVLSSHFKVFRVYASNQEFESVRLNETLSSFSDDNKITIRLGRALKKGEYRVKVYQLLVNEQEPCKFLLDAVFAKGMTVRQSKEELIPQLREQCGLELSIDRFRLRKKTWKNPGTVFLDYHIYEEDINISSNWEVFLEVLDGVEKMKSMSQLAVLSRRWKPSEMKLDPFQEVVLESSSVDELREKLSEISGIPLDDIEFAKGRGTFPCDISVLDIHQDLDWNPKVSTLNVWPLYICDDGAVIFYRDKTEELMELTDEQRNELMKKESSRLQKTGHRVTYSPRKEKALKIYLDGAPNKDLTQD
How it was run: as §1

USP48 = molecular target: T3, USP48 (UniProt Q86UV5)
T3 sequence (whole entry): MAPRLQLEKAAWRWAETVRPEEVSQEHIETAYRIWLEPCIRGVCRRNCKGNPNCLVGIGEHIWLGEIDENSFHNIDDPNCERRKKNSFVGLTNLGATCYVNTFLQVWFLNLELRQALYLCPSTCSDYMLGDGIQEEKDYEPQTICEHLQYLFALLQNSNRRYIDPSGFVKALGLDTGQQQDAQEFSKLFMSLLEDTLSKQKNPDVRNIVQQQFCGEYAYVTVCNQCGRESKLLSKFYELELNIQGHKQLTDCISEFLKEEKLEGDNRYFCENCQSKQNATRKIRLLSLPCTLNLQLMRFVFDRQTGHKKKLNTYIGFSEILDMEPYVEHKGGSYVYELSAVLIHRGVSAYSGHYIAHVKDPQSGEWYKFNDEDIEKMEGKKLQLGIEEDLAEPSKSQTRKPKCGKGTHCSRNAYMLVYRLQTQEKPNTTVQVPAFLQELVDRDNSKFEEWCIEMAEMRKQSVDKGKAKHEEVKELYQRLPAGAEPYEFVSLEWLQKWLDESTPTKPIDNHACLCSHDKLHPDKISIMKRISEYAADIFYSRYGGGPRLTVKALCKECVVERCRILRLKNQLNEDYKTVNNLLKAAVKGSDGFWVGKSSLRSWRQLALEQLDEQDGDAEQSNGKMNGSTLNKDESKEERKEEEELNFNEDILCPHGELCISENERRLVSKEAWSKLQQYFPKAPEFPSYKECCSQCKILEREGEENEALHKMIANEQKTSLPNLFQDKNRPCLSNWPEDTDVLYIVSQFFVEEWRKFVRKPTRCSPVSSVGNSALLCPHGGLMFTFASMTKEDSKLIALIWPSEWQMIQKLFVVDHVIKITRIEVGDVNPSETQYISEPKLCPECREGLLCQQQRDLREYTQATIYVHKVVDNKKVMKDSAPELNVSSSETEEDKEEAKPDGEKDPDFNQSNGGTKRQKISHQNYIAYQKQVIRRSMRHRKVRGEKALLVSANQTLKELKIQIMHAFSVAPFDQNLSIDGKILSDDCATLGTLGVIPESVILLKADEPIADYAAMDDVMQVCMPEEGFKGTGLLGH
How it was run: as §1

USP5 = molecular target: T4, USP5 (UniProt P45974)
T4 sequence (whole entry): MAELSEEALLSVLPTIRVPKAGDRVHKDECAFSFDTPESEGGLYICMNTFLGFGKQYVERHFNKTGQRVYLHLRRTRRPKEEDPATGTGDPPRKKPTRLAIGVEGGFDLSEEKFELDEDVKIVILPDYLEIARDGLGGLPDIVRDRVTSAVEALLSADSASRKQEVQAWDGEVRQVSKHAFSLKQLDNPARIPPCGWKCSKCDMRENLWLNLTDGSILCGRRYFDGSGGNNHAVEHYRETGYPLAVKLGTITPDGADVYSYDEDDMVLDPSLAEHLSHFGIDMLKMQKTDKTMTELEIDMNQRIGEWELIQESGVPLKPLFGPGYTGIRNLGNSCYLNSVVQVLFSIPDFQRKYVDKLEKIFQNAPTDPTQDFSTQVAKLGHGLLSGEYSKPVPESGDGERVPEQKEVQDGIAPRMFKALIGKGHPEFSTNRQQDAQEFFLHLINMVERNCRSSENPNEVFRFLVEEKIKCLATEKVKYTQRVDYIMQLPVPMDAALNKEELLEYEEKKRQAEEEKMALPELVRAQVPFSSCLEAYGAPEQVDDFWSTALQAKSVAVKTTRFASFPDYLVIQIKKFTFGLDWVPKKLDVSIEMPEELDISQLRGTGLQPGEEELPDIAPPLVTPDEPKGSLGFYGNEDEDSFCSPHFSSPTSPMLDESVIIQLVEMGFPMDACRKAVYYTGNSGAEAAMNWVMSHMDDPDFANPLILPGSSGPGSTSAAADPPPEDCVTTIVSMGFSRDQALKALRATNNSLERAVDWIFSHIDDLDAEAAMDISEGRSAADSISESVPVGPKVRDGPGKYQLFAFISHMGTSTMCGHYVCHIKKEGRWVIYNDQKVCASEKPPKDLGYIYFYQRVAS
How it was run: as §1

USP54 = USP54 (UniProt Q70EL1)
How it was run: as §1

USP7 = USP7 (UniProt Q93009)
How it was run: as §1

USP8 = molecular target: T5, USP8 (UniProt P40818)
T5 sequence (whole entry): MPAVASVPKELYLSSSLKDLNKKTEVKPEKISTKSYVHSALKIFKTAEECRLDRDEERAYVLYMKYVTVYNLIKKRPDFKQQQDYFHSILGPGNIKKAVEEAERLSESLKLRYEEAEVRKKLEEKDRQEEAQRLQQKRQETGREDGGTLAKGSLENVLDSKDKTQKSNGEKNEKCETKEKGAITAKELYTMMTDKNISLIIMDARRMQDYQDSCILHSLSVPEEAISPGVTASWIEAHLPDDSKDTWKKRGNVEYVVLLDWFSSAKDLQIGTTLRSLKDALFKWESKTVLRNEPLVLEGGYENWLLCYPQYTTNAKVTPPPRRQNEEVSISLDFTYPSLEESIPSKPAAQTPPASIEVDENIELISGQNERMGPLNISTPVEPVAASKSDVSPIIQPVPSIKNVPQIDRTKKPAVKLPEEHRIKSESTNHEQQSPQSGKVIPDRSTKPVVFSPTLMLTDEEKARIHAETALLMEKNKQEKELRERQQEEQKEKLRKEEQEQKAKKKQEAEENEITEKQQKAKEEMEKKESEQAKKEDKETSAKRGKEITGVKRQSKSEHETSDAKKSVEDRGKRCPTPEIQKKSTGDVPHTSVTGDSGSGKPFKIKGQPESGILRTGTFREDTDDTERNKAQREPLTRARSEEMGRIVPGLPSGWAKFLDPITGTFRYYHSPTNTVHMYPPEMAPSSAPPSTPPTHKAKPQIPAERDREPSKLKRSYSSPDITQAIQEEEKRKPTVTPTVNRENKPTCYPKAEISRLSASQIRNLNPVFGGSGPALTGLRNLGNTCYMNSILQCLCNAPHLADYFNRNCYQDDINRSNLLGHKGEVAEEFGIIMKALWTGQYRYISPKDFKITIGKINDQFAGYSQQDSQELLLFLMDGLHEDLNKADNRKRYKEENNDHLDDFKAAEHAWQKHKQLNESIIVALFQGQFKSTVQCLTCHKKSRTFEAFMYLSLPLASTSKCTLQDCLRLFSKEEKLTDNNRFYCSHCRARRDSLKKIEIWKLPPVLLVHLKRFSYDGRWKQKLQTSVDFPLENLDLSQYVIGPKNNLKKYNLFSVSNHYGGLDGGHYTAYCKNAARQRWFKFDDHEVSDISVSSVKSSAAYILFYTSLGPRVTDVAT
How it was run: as §1

Measured: log2 ratio of Biotin-Ahx-Ub-VS probe labelling

Sequence of USP46 (P62068 whole entry): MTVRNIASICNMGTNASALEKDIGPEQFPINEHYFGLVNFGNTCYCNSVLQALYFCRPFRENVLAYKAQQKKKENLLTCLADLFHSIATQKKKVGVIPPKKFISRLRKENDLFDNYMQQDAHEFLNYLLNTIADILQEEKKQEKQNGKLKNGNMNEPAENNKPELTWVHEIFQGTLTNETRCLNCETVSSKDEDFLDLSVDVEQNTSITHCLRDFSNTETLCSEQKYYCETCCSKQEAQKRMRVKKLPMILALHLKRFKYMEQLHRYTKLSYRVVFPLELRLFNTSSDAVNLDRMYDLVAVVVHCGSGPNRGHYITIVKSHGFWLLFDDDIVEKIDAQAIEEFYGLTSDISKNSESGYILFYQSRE
Sequence of USP54 (Q70EL1 whole entry): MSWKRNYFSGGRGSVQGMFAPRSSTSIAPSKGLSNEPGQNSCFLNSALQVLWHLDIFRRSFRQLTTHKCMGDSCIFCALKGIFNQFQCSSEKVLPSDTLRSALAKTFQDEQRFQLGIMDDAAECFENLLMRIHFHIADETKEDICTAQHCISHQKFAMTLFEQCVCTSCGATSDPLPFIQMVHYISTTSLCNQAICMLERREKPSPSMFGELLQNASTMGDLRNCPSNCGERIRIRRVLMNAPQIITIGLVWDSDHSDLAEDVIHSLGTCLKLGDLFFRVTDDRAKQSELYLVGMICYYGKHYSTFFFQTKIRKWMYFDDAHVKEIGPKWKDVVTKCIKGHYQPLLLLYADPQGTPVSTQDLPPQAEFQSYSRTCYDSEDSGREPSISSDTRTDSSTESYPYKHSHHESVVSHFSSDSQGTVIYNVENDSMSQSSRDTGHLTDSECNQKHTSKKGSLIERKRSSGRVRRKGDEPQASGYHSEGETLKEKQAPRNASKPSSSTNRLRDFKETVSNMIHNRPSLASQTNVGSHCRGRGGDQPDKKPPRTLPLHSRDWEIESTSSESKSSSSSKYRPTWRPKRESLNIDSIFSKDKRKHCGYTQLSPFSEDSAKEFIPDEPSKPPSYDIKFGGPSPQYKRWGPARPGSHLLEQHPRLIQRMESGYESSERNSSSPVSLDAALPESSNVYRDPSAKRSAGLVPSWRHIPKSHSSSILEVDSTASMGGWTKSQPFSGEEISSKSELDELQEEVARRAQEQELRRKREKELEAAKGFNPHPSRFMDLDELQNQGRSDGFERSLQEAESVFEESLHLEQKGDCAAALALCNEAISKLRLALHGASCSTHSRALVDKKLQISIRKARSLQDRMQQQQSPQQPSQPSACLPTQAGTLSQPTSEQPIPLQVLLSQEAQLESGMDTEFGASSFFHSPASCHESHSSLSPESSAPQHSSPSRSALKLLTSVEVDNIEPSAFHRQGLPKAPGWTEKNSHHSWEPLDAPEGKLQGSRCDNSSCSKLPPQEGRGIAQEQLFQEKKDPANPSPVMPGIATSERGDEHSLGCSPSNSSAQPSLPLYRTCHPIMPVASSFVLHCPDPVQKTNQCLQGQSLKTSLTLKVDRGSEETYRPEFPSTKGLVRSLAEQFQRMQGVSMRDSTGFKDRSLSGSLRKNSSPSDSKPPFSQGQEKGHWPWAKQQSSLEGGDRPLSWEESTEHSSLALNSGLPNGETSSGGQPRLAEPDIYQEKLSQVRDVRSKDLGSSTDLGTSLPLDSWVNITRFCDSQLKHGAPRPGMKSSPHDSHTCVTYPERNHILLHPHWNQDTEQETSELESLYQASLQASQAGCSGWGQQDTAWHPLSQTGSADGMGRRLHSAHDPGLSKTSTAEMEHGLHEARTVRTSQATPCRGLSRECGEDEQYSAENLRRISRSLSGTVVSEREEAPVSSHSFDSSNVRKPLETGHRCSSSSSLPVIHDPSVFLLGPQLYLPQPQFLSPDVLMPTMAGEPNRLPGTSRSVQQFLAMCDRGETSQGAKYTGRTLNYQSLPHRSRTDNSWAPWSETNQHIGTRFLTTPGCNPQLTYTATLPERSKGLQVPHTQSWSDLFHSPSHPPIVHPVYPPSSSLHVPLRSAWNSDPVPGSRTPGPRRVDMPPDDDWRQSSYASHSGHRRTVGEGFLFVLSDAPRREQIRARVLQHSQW
Sequence of USP7 (Q93009 whole entry, looked up): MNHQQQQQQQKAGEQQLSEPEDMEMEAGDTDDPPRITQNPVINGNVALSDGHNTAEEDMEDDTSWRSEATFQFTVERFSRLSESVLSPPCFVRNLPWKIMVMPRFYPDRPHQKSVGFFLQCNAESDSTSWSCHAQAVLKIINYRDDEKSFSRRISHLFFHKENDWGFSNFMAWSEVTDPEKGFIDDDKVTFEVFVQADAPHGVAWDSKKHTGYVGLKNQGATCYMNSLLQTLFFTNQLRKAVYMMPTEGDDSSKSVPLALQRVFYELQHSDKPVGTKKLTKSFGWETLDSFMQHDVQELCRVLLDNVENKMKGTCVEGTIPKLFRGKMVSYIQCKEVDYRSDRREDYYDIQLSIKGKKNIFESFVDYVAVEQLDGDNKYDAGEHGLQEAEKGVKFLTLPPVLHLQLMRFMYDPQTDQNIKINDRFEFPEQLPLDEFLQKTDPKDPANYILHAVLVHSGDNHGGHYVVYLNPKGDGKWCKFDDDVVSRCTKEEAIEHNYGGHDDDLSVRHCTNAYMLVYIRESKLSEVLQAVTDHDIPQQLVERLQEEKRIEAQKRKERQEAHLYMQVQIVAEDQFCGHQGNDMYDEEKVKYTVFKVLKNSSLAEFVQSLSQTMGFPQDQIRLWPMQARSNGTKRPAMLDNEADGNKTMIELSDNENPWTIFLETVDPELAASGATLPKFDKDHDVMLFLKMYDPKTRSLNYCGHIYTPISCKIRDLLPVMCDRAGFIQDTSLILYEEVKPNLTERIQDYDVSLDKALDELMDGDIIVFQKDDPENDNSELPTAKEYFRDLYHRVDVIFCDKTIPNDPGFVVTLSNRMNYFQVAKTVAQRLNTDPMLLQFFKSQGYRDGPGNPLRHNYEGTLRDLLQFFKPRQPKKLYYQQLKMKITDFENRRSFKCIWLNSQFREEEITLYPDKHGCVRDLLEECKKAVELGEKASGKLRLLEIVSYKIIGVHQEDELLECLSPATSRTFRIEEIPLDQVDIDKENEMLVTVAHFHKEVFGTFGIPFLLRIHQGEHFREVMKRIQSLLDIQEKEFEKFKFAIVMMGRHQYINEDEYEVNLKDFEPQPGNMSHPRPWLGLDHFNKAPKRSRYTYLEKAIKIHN

O=C(CCl)Nc1ccc2c(c1)OC(F)(F)O2
inactive: USP42 -0.384 | USP46 -0.0942 | USP48 -0.476 | USP5 0.218 | USP54 0.684 | USP7 -0.296 | USP8 -0.29
active: USP47 -1.16
